Outcome and AC50 data for three compounds are collected here from PubChem BioAssay (EPA / NIEHS).

In general, AC50 refers to the concentration at which the activity in the assay is half-maximal.

Read-out in assay [1]: C-C motif chemokine 2 (Homo sapiens) (UniProt P13500)
Description: BSK_KF3CT_MCP1: BioMAP Diversity Plus: KF3CT Assay for Monocyte Chemoattractant Protein 1 (MCP1/CCL2) Biomarker Activity (AID 2283073). Conditions: primary human keratinocytes with fibroblasts; actives raise or lower the signal. The essentials: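 ELISA readout of MCP-1 after 24 h chemical dosing of a human skin primary co-culture of keratinocytes and foreskin fibroblasts. Activity was fitted in both directions against DMSO.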

Read-out in assay [2]: Matrix Metallopeptidase 9 (MMP9), MMP9 (gene 4318)
Description: BSK_KF3CT_MMP9: BioMAP Diversity Plus: KF3CT Assay for Matrix Metallopeptidase 9 (MMP9) Biomarker Activity (AID 2283074).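 On AC50: MMP9 protein level quantified by ELISA in the co-culture.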 Particulars: primary human keratinocytes with fibroblasts; actives raise or lower the signal. The essentials:
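Human keratinocyte and foreskin fibroblast co-culture exposed to chemicals for 24 h; MMP9 biomarker measured by ELISA, bidirectional fitting relative to DMSO; cytotoxicity tracked by SRB total protein staining in parallel cultures.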

Read-out in assay [3]: urokinase plasminogen activator (uPA), PLAU (gene 5328)
Description: BSK_KF3CT_uPA: BioMAP Diversity Plus: KF3CT Assay for urokinase plasminogen activator (uPA) Biomarker Activity (AID 2283075). Particulars: primary human keratinocytes with fibroblasts; actives raise or lower the signal. The essentials:
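Primary human keratinocyte/foreskin fibroblast co-culture exposed to chemical; uPA measured by ELISA at 24 h. Bidirectional fit versus DMSO, with parallel SRB total-protein staining for cytotoxicity.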

Read-out in assay [4]: CD40, CD40 (gene 958)
Description: BSK_LPS_CD40: BioMAP Diversity Plus: LPS Assay for CD40 Biomarker Activity (AID 2283076). Particulars: primary human HUVEC with PBMC; actives raise or lower the signal. In a few lines:
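Cells were dosed, incubated 24 h, then assayed for CD40 by ELISA. Gain or loss of signal was analysed relative to DMSO controls. The culture paired human umbilical vein endothelium with peripheral blood mononuclear cells.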

Read-out in assay [5]: E-selectin (Homo sapiens) (UniProt P16581)
Description: BSK_LPS_Eselectin: BioMAP Diversity Plus: LPS Assay for Eselectin Biomarker Activity (AID 2283077). Particulars: primary human HUVEC with PBMC; actives raise or lower the signal. In a few lines: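 Primary human vascular co-culture (endothelium plus PBMC) was dosed with chemical, then E-selectin quantified by ELISA at 24 h. Endpoint values derive from bidirectional curve fitting relative to DMSO.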

Read-out in assay [6]: Interleukin-8 (IL8), CXCL8 (gene 3576)
The experiment in a line: BSK_LPS_IL8: BioMAP Diversity Plus: LPS Assay for Interleukin-8 (IL8) Biomarker Activity (AID 2283078). Conditions: primary human HUVEC with PBMC; actives raise or lower the signal. In a few lines:
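Readout is IL-8 by ELISA, taken 24 h after compounds were added to LPS-stimulated endothelial/PBMC co-cultures. Both increases and decreases relative to DMSO control were scored through bidirectional fitting.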

Assay [7] is described as follows: BSK_LPS_SRB: Viability Assessment in the BioMAP Diversity Plus: LPS Assay (AID 2283079).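 Further: total protein by sulforhodamine B absorbance as a cytotoxicity measure; measured one day after compound addition.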 Conditions: primary human HUVEC with PBMC. In a few lines:
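Readout is SRB absorbance at 560 nm (0.1% stain, TCA-fixed parallel cultures) as a total-protein cytotoxicity measure. Cells: primary human umbilical vein endothelium plus peripheral blood mononuclear cells, 24 h after chemical exposure; DMSO served as baseline.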

Read-out in assay [8]: Interleukin-1 alpha (IL1a), IL1A (gene 3552)
Description: BSK_LPS_IL1a: BioMAP Diversity Plus: LPS Assay for Interleukin-1 alpha (IL1a) Biomarker Activity (AID 2283080). Particulars: primary human HUVEC with PBMC; actives raise or lower the signal. In a few lines: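 ELISA read-out of IL-1 alpha from a human primary vascular co-culture (endothelium plus PBMC) under LPS, sampled 24 hours post-dosing. Activity was fitted in both directions relative to DMSO controls.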

Read-out in assay [9]: Monocyte Chemoattractant Protein-1 (MCP1), CCL2 (gene 6347)
Description: BSK_LPS_MCP1: BioMAP Diversity Plus: LPS Assay for Monocyte Chemoattractant Protein-1 (MCP1) Biomarker Activity (AID 2283081).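 On AC50: secreted MCP-1 protein quantified by ELISA in culture supernatant.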 Particulars: primary human HUVEC with PBMC; actives raise or lower the signal. The essentials: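 Human endothelial–PBMC co-cultures were dosed with chemical, then LPS-driven MCP-1 levels were quantified by ELISA at 24 h. Activity in either direction was fitted versus DMSO negative control.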

The nature of assay [10]: BSK_LPS_PGE2: BioMAP Diversity Plus: LPS Assay for Prostaglandin E2 (PGE2) Biomarker Activity (AID 2283082). Particulars: primary human HUVEC with PBMC; actives raise or lower the signal. The essentials: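 HUVEC plus PBMC co-culture stimulated with LPS; secreted PGE2 quantified by ELISA 24 h after chemical dosing. Activity fitted bidirectionally against DMSO as negative control and baseline; parallel SRB total-protein staining served as cytotoxicity check.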

Read-out in assay [11]: Macrophage colony-stimulating factor (MCSF), CSF1 (gene 1435)
The experiment in a line: BSK_LPS_MCSF: BioMAP Diversity Plus: LPS Assay for Macrophage colony-stimulating factor (MCSF) Biomarker Activity (AID 2283083). Conditions: primary human HUVEC with PBMC; actives raise or lower the signal. In a few lines:
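ELISA readout of M-CSF after 24 h compound exposure in a human endothelial/PBMC co-culture. Activity, in either direction, is fitted relative to DMSO vehicle.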

Read-out in assay [12]: Tissue Factor, F3 (gene 2152)
The experiment in a line: BSK_LPS_TissueFactor: BioMAP Diversity Plus: LPS Assay for Tissue Factor Biomarker Activity (AID 2283084). Particulars: primary human HUVEC with PBMC; actives raise or lower the signal. The essentials: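 ELISA signal for cell-surface Tissue Factor (CD142) was read 24 h after compound dosing of an LPS-stimulated human endothelial–PBMC primary co-culture. Gain or loss of signal was scored relative to DMSO.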

Read-out in assay [13]: Vascular cell adhesion molecule 1 (VCAM1), VCAM1 (gene 7412)
Description: BSK_LPS_VCAM1: BioMAP Diversity Plus: LPS Assay for Vascular cell adhesion molecule 1 (VCAM1) Biomarker Activity (AID 2283086). Conditions: primary human HUVEC with PBMC; actives raise or lower the signal. In a few lines: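 Human umbilical vein endothelial cells co-cultured with peripheral blood mononuclear cells under LPS stimulation were exposed to test chemical for 24 h. VCAM-1 levels were then measured by ELISA, with bidirectional curve fitting relative to DMSO as negative control and baseline.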

Read-out in assay [14]: CD38, CD38 (gene 952)
The experiment in a line: BSK_SAg_CD38: BioMAP Diversity Plus: SAg Assay for CD38 Biomarker Activity (AID 2283087). Particulars: primary human HUVEC with PBMC; actives raise or lower the signal. The essentials:
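Fluorescence ELISA of cell-surface CD38 served as the read-out, with either increase or decrease fitted against DMSO controls. Cells were a human umbilical vein endothelium plus PBMC co-culture under SEB/TSST-1 stimulation, measured 24 h after dosing.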

Read-out in assay [15]: CD40, CD40 (gene 958)
Description: BSK_SAg_CD40: BioMAP Diversity Plus: SAg Assay for CD40 Biomarker Activity (AID 2283088). Conditions: primary human HUVEC with PBMC; actives raise or lower the signal. In a few lines: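 Compounds were dosed onto a human primary endothelial–PBMC co-culture, and after 24 h CD40 was quantified by ELISA using a fluorescence signal. Activity in either direction was fitted relative to DMSO.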

Read-out in assay [16]: CD69, CD69 (gene 969)
The experiment in a line: BSK_SAg_CD69: BioMAP Diversity Plus: SAg Assay for CD69 Biomarker Activity (AID 2283089).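 On AC50: cell surface CD69 protein quantified by ELISA with fluorescence detection.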 Conditions: primary human HUVEC with PBMC; actives raise or lower the signal. In a few lines:
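HUVEC co-cultured with PBMC were dosed with chemical, and CD69 was measured by ELISA with fluorescence read-out 24 h later. Bidirectional curve fitting used DMSO as negative control and activity baseline.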

Read-out in assay [17]: Monocyte Chemoattractant Protein-1 (MCP1), CCL2 (gene 6347)
Description: BSK_SAg_MCP1: BioMAP Diversity Plus: SAg Assay for Monocyte Chemoattractant Protein-1 (MCP1) Biomarker Activity (AID 2283090). Particulars: primary human HUVEC with PBMC; actives raise or lower the signal. In a few lines:
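MCP-1 levels in the endothelial–PBMC SAg co-culture were quantified by ELISA at 24 h post-dosing; both increases and decreases versus DMSO scored. Cytotoxicity monitored by SRB total protein in parallel cultures.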

Read-out in assay [18]: E-selectin (Homo sapiens) (UniProt P16581)
Description: BSK_SAg_Eselectin: BioMAP Diversity Plus: SAg Assay for Eselectin Biomarker Activity (AID 2283091). Particulars: primary human HUVEC with PBMC; actives raise or lower the signal. In a few lines:
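Co-culture: HUVEC + PBMC. Dose compound; 24 h. ELISA for E-selectin. Bidirectional fit vs DMSO.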

Read-out in assay [19]: Monokine induced gamma interferon (MIG), CXCL9 (gene 4283)
The experiment in a line: BSK_SAg_MIG: BioMAP Diversity Plus: SAg Assay for Monokine induced gamma interferon (MIG) Biomarker Activity (AID 2283092). Particulars: primary human HUVEC with PBMC; actives raise or lower the signal. The essentials: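 HUVEC plus human PBMC co-culture, chemicals dosed and MIG (CXCL9) quantified by ELISA at 24 h. Bidirectional curve fitting against DMSO as negative control and baseline, so both gain and loss of signal count as activity.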

Read-out in assay [20]: Tumor necrosis factor (Homo sapiens) (UniProt P01375)
Description: BSK_LPS_TNFa: BioMAP Diversity Plus: LPS Assay for Tumour Necrosis Factor alpha (TNFa) Biomarker Activity (AID 2283085). Particulars: primary human HUVEC with PBMC; actives raise or lower the signal. The essentials: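 Human umbilical vein endothelial cells co-cultured with PBMC were exposed to test chemical and TNFa measured by ELISA 24 h after dosing. Bidirectional curve fitting was done relative to DMSO as negative control and baseline.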

Several values for one entry are separate records, joined by “and”; a condition that tells them apart may be missing. Equal entries are not always repeated. More than one record can exist for a structure, and the calls need not agree. Activity calls are given as the source filed them. How the source made its calls: active means hit-call score of the fitted dose curve at least 0.9, where 1 is the maximum; inactive means score below 0.9.

Sequence of E-selectin (Homo sapiens) (P16581 whole entry, looked up): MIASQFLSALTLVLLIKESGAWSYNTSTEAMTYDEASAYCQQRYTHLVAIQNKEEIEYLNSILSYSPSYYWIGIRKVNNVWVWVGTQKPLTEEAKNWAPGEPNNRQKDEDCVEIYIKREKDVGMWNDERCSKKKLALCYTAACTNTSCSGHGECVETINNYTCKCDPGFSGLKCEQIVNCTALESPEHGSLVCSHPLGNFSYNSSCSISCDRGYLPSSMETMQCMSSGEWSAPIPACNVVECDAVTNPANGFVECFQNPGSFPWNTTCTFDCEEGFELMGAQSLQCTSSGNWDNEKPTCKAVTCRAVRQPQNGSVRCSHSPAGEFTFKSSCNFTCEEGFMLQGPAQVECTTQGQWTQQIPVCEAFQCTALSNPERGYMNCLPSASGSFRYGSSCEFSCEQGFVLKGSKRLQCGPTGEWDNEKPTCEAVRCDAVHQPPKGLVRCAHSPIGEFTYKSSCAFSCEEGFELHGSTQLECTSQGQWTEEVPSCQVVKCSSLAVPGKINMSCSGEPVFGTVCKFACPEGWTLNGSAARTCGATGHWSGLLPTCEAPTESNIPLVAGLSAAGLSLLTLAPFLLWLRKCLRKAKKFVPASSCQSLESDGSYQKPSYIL
Sequence of Tumor necrosis factor (Homo sapiens) (P01375 whole entry, looked up): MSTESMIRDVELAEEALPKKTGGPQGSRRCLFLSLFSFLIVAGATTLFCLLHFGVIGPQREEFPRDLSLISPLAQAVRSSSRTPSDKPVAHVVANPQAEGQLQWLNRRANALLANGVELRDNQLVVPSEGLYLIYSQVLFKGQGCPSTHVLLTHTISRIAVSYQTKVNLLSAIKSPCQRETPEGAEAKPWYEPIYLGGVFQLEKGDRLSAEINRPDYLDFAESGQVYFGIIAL

For `CC1(C)[C@H](C(=O)O[C@H](C#N)c2cccc(Oc3ccccc3)c2)[C@@H]1/C=C(\Cl)C(F)(F)F`, the outcome in assay [1], in [3], in assay [4], in assay [5], in assay [6] and in assay [7] was inactive. The result in [8], in assay [9], in [11], in assay [12], in assay [13] and in assay [14] was inactive. Moreover, the result in assay [16], in assay [17], in assay [18] and in assay [19] was inactive. The AC50 in assay [2] is 357 nM (active); in assay [3], 120 nM (active); in [6] it was 49.5 nM (active); in assay [8], 21.3 µM (active); in assay [10], 904 nM (active) and 862 nM (active); in assay [14], 5.06 µM (active). Moreover, the AC50 in assay [15] was 4.51 µM (active); in [16], 3.39 µM (active).

As for `CC(C)(COCC1CO1)COCC1CO1` (centres undefined), the result in assay [1], in assay [2], in assay [3], in assay [4], in assay [5] and in assay [6] was inactive. Besides, the outcome in [7], in assay [8], in assay [9], in assay [10], in assay [11] and in assay [12] was inactive. Further, the outcome in assay [20], in [13], in assay [14], in assay [15], in assay [17] and in assay [19] was inactive. Also, the AC50 in assay [16] and in [18] was 20 µM (active) in each case.

Take `[Cl][Sn]([c]1ccccc1)([c]1ccccc1)[c]1ccccc1`: the AC50 is 190 nM (active) in assay [1]; 69.2 nM (active) in [2]; 168 nM (active) in assay [3]; 117 nM (active) in assay [4]; 305 nM (active) in [5]; 577 nM (active) in [6]. For the same compound, the AC50 was 1.08 µM (active) in assay [7]; 0.154 µM (active) in assay [8]; 258 nM (active) in assay [9]; 138 nM (active) in assay [11]; 308 nM (active) in assay [12]; 134 nM (active) in [20]. For the same compound, the AC50 is 195 nM (active) in assay [13]; 0.141 µM (active) in assay [14]; 0.146 µM (active) in assay [15]; 0.176 µM (active) in assay [16]; 327 nM (active) in assay [17]; 0.227 µM (active) in assay [18]. In addition, the AC50 in assay [19] is 259 nM (active). The outcome in assay [10] was inactive.
